Bioassay records from PubChem BioAssay.
The list is not random: actives were taken first. Their share in the collection is about 32%.
PostGolgi ctrl: growth inhibition of yeast control strain, primary screen, counter-screen for post-Golgi transport modulator project. efflux-deficient yeast background strain, growth absorbance A615, 16 h. inhibition, % at 10 µM. 5% of 98,000 active
PostGolgi yeast: phenotypic screen on post-Golgi transport, primary screen | post-Golgi transport phenotypic cell assay | inhibition, % at 10 µM | 0.9% of 98,000 active | AID 739, 2007;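 also: yeast cells grown in 1536-well plates; yeast grown about 18 h at 30C before absorbance read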
CYP2C19 inhib: blockers of cytochrome P450 2C19 activity – biochemical, luminescence, ADME assay, primary screen; CYP2C19 Supersomes, luciferin-H EGE luminescence, 30 min; 21% of 96,000 active; inhibition, % at 5 µM;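 active = CYP2C19 inhibition above a set limit at 5 µM in the primary screen, cut at about 50% in these data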;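 also: plate controls were negative control wells for no effect and 2.5 mM tranylcypromine positive control for full effect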
CYP2C9 inhib: blockers of cytochrome P450 2C9 activity – biochemical, luminescence, ADME assay, primary screen | P11712 | CYP2C9 Supersomes, luciferin-H conversion | inhibition, % at 5 µM | 20% of 96,000 active | AID 777, 2007;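 active = blocking of liver enzyme CYP2C9 beyond about 50% at 5 µM, limit read from the data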
Target sequence (P11712 whole entry, looked up): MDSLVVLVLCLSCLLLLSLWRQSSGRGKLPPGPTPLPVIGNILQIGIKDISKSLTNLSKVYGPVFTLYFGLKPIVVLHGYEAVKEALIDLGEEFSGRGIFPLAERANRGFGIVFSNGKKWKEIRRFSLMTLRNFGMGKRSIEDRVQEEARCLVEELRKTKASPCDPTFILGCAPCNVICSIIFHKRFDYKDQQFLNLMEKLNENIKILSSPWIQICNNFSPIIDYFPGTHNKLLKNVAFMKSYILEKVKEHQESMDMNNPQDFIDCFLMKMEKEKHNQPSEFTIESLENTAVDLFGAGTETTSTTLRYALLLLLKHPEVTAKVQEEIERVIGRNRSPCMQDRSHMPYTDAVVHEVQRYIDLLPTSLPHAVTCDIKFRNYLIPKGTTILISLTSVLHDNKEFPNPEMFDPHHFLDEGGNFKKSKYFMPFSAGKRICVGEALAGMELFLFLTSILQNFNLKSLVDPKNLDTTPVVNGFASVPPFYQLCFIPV
CYP2C9 act: human CYP2C9 activators, primary screen, biochemical, luminescence; Cytochrome P450 2C9 (Homo sapiens), P11712; recombinant CYP2C9, luciferin-H conversion; active compounds read high; factor 1 = untreated enzyme, 0 = blocked; activation factor at 5 µM; 1.4% of 96,000 active;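 active = activation factor of 2 or more for CYP2C9 at a 5 µM dose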;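 also: 0 = sulfaphenazole-blocked wells and 1 = vehicle-only wells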
CYP2C19 activ: human CYP2C19 activators, primary screen, biochemical, luminescence; activation factor at 5 µM; Cytochrome P450 2C19 (Homo sapiens), P33261; recombinant CYP2C19, luciferin-H EGE luminescence; active compounds read high; 0 = fully inhibited enzyme, 1 = untreated enzyme; 96,000 tested, under 10 active; AID 1025, 2008;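 active = activation factor of at least 2 at 5 µM in the primary screen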;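 also: 0 = wells with 2.5 mM tranylcypromine and 1 = vehicle-only wells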
* = called active by the depositor. Rule as the data show it, unless noted: active = inhibition above about 30%; inactive = the rest.

For Cc1cccc(C(=O)NNC(=O)C2CCCO2)c1 (stereo not drawn) the results were PostGolgi ctrl 3, PostGolgi yeast 12, CYP2C19 inhib -5, CYP2C9 inhib -20, CYP2C9 act 1.2 and CYP2C19 activ 1.1.
c1ccc(OCc2nc3ccccc3[nH]2)cc1 was read as PostGolgi ctrl 27, PostGolgi yeast -3, CYP2C19 inhib 74*, CYP2C9 inhib 15, CYP2C9 act 0.8 and CYP2C19 activ 0.3.
`Cc1ccc(NCCC(=O)c2ccc(Cl)cc2)cc1C` gave PostGolgi ctrl 6, PostGolgi yeast -7, CYP2C19 inhib 59*, CYP2C9 inhib 5, CYP2C9 act 1 and CYP2C19 activ 0.4.
Screening COc1ccc(C2C(C#N)=C(N)OC(C(C)(C)C)=C2C#N)cc1OC (stereo not drawn) returned PostGolgi ctrl 15, PostGolgi yeast -6, CYP2C19 inhib 61*, CYP2C9 inhib 90*, CYP2C9 act 0.1 and CYP2C19 activ 0.4.
For CC1(C)CC(=O)C2=C(C1)Nc1[nH]n(-c3ccccc3)c(=O)c1C2c1ccc2c(c1)OCO2 (stereo not drawn) the results were PostGolgi ctrl -7, PostGolgi yeast -3, CYP2C19 inhib 55*, CYP2C9 inhib 44, CYP2C9 act 0.6 and CYP2C19 activ 0.5.
`Cc1cccc(C(=O)NC(=S)Nc2ccc(S(=O)(=O)N3CCN(C)CC3)cc2)c1` gave PostGolgi ctrl 26, PostGolgi yeast 2, CYP2C19 inhib 79*, CYP2C9 inhib 71*, CYP2C9 act 0.3 and CYP2C19 activ 0.2.
COc1cc2c(C(=O)N3CCN(C)CC3)c(C)oc2cc1Br was read as PostGolgi ctrl 7, PostGolgi yeast -1, CYP2C19 inhib 35, CYP2C9 inhib 5, CYP2C9 act 0.9 and CYP2C19 activ 0.7.
N#Cc1nc(COc2ccccc2)oc1N1CCCC1 was read as PostGolgi ctrl 4, PostGolgi yeast -3, CYP2C19 inhib 88*, CYP2C9 inhib 31, CYP2C9 act 0.7 and CYP2C19 activ 0.1.
Screening CC1Cc2ccccc2N1C(=O)CSc1nnc(NC(=O)Cc2cccs2)s1 (stereo not drawn) returned PostGolgi ctrl -6, PostGolgi yeast -3, CYP2C19 inhib 13, CYP2C9 inhib 6, CYP2C9 act 0.9 and CYP2C19 activ 0.9.
For CC(C)Oc1ccccc1C1CC(=O)Nc2cc3c(cc21)OCCO3 (stereo not drawn) the results were PostGolgi ctrl 16, PostGolgi yeast 2, CYP2C19 inhib 96*, CYP2C9 inhib 96*, CYP2C9 act 0 and CYP2C19 activ 0.
Screening CN1CCN(c2nc3nonc3nc2N2CCN(C)CC2)CC1 returned PostGolgi ctrl 0, PostGolgi yeast -6, CYP2C19 inhib 5, CYP2C9 inhib 8, CYP2C9 act 0.9 and CYP2C19 activ 0.9.
`CC1(C)NC(=O)N(CC(O)COc2ccc(-c3ccc(C#N)cc3)cc2)C1=O` (stereo not drawn) gave PostGolgi ctrl 2, PostGolgi yeast 11, CYP2C19 inhib 10, CYP2C9 inhib -5, CYP2C9 act 1.1 and CYP2C19 activ 0.9.
Screening COc1ccc(S(=O)(=O)CCC(=O)NCCc2ccc(C)cc2)cc1 returned PostGolgi ctrl -1, PostGolgi yeast -2, CYP2C19 inhib 57*, CYP2C9 inhib 75*, CYP2C9 act 0.2 and CYP2C19 activ 0.4.
Cc1nc2ccccc2c(=O)n1/N=C/c1c(O)ccc2oc3c(c12)CCCC3 was read as PostGolgi ctrl 3, PostGolgi yeast -8, CYP2C19 inhib 13, CYP2C9 inhib 77*, CYP2C9 act 0.2 and CYP2C19 activ 0.9.
`CCOC(=O)C1(C)NC(c2ccc(N(C)C)cc2)C2C(=O)N(c3ccc(OC)cc3)C(=O)C21` (stereo not drawn) gave PostGolgi ctrl 1, PostGolgi yeast -2, CYP2C19 inhib 57*, CYP2C9 inhib 22, CYP2C9 act 0.8 and CYP2C19 activ 0.4.
`CCOC(=O)C1=C(O)/C(=C\c2ccc(CNC(=O)C(=O)Nc3ccccc3)o2)N=C1C` gave PostGolgi ctrl 2, PostGolgi yeast 2, CYP2C19 inhib 20, CYP2C9 inhib 49, CYP2C9 act 0.5 and CYP2C19 activ 0.8.
`O=C(NCc1ccc2c(c1)OCO2)c1cccc(S(=O)(=O)N2CCCCC2)c1` gave PostGolgi ctrl 31* and PostGolgi yeast 7.
Screening COc1cc(OC)nc(Oc2ccccc2C(=O)Oc2ccccc2Cl)n1 returned PostGolgi ctrl 27, PostGolgi yeast -12, CYP2C19 inhib 50, CYP2C9 inhib 1, CYP2C9 act 1 and CYP2C19 activ 0.5.
For CCS(=O)(=O)c1ccc(-c2csc(-c3ccccc3)n2)c(Cl)c1Cl the results were PostGolgi ctrl 9, PostGolgi yeast -5, CYP2C19 inhib 16, CYP2C9 inhib 14, CYP2C9 act 0.9 and CYP2C19 activ 0.8.
For O=S(=O)(NC1CC1)c1ccc(S(=O)(=O)N2CCCc3ccccc32)cc1 the results were PostGolgi ctrl 6, PostGolgi yeast 20, CYP2C19 inhib 90*, CYP2C9 inhib 78*, CYP2C9 act 0.2 and CYP2C19 activ 0.1.
O=C(NC(=O)N1CCN(c2cccc(Cl)c2)CC1)c1ccccc1 was read as PostGolgi ctrl 0, PostGolgi yeast 5, CYP2C19 inhib 18, CYP2C9 inhib 19, CYP2C9 act 0.8 and CYP2C19 activ 0.8.
Screening Cc1cc(NC(=O)CCC(=O)N(CC(=O)NC2CCCC2)Cc2ccco2)no1 returned PostGolgi ctrl 16, PostGolgi yeast -16, CYP2C19 inhib 13, CYP2C9 inhib 20, CYP2C9 act 0.8 and CYP2C19 activ 0.9.
Screening O=C(CCCCCn1c(=O)[nH]c2ccsc2c1=O)N1CCN(C2CCCCC2)CC1 returned PostGolgi ctrl -3, PostGolgi yeast -3, CYP2C19 inhib 56*, CYP2C9 inhib 72*, CYP2C9 act 0.3 and CYP2C19 activ 0.4.
`C=C(C)COc1ccc(-c2[nH]ncc2Oc2ccccc2OC)c(O)c1` gave PostGolgi ctrl 10, PostGolgi yeast 12, CYP2C19 inhib 61*, CYP2C9 inhib 85*, CYP2C9 act 0.2 and CYP2C19 activ 0.4.
COC(=O)c1ccc(CSc2nc(-c3ccco3)cc(C(F)(F)F)n2)o1 was read as PostGolgi ctrl 14, PostGolgi yeast 2, CYP2C19 inhib 34, CYP2C9 inhib 75*, CYP2C9 act 0.3 and CYP2C19 activ 0.7.
For O=C(COc1ccccc1)Nc1ccccc1N1CCCCC1 the results were PostGolgi ctrl 11, PostGolgi yeast 14, CYP2C19 inhib 66*, CYP2C9 inhib 78*, CYP2C9 act 0.2 and CYP2C19 activ 0.3.
CCC(=O)Nc1cc(C(=O)OC(C(=O)c2ccc(C)c(C)c2)c2ccccc2)ccc1C (stereo not drawn) was read as PostGolgi ctrl 9, PostGolgi yeast -1, CYP2C19 inhib 40, CYP2C9 inhib 58*, CYP2C9 act 0.4 and CYP2C19 activ 0.6.
`CN1CCN(C(c2ccc(F)cc2)c2nnnn2Cc2cccs2)CC1` (stereo not drawn) gave PostGolgi ctrl 5, PostGolgi yeast 2, CYP2C19 inhib 21, CYP2C9 inhib -8, CYP2C9 act 1.1 and CYP2C19 activ 0.8.
